Source: PMC4336329 (PLoS ONE, 2015)
Among all 310,000 compounds or so, about 14,000 (4.5%) showed an effect of 50% or more. The effect is printed as a negative number. For the sample, strong results were picked, then their nearest neighbours and some compounds at random.

Each molecule was assayed against human ether-à-go-go-related gene (hERG) potassium channel (human, UniProt Q12809) (assay: primary screen, population patch clamp on CHO cells stably expressing hERG; higher = less effect of the substance).
human ether-à-go-go-related gene (hERG) potassium channel, sequence (Q12809 whole entry, looked up): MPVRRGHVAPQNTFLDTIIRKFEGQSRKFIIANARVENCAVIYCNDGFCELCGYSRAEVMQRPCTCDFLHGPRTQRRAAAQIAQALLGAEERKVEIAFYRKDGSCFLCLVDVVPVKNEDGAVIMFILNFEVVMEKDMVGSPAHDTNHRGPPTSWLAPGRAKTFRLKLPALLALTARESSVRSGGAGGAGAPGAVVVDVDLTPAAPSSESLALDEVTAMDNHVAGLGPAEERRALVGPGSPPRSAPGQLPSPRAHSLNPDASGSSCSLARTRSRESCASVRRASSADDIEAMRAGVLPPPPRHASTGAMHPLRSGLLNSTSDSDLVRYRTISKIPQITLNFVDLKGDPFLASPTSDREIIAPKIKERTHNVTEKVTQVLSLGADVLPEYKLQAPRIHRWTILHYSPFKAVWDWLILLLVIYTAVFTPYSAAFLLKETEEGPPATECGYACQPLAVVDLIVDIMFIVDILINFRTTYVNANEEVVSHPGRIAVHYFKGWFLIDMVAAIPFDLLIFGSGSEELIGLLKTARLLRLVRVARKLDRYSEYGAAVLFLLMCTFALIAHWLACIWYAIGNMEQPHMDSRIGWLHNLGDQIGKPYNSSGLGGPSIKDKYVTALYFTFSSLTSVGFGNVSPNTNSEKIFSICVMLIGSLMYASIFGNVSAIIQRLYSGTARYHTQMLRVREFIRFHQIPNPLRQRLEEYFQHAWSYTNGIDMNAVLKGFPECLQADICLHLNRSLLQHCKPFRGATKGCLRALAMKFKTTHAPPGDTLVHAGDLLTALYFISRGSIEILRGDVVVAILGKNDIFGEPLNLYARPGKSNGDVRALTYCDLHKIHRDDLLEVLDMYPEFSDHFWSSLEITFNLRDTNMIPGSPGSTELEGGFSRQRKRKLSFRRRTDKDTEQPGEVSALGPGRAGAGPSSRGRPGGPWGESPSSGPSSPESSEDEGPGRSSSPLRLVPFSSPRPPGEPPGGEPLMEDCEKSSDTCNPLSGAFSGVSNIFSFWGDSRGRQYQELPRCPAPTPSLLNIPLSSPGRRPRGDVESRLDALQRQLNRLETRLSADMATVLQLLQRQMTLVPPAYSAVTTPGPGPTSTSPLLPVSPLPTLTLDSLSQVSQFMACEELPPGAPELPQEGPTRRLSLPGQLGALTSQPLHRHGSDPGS
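Note: peak tail current of the secondary pulse compared with the same well before compound.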

| SMILES | hERG current change (%, negative = inhibition) at 10uM |
| --- | --- |
| O=C(NCc1ccco1)C1CCN(S(=O)(=O)N2CCOCC2)CC1 | -13.1% |
| CC(C)NCCCOc1ccc(C(C)(C)c2ccccc2)cc1.O=C(O)C(=O)O | 7.21% |
| COc1cc(CN2CC3CC(C2)c2cccc(=O)n2C3)cc(OC)c1OC (centres unmarked) | -6.41% |
| Cl.Clc1ccc(CSC2=NCCCN2)cc1Cl | -18.2% |
| CN(C)c1cccc(C(=O)N2CCC(n3nccc3NC(=O)C3CCOC3)CC2)c1 (centres unmarked) | 3.5% |
| COCCNC(=O)C1CC(=O)N(c2ccc(F)c(Cl)c2)C1 (centres unmarked) | -2.89% |
| COc1ccc(S(=O)(=O)N(C)c2ccc(C(=O)Nc3ccccc3C(=O)N3CCOCC3)cc2)cc1 | -6.94% |
| CCOC(=O)c1cnc2c(C)cccc2c1Nc1ccc(N2CCOCC2)cc1 | 8.24% |
| O=c1c2ccccc2nc(SCCN2CCCCC2)n1CCc1ccccc1 | -71.7% |
| CC(=O)Cn1ncc(N2CCOCC2)c(Cl)c1=O | 4.26% |
| COc1ccc(S(=O)(=O)N2CCCOC2CNC(=O)C(=O)NCc2ccco2)cc1 (centres unmarked) | -22% |
| COc1ccc(NC(=O)/C=C/c2ccc(OC(F)F)cc2)cn1 | -24.7% |
| CC(C)CN1CCC(=O)N(CCSc2ccccc2)CC1 | -15.4% |
| Cc1ccc(N2CCN(C(=O)NC3CCCCC3)CC2C)cc1 (centres unmarked) | 4.09% |
| Cc1ccc(S(=O)(=O)NCC(c2cccnc2)N2CCc3ccccc32)cc1 (centres unmarked) | -2.1% |
| CSc1ccc(CN2CCN(CCC(C)C)C(CCO)C2)cc1 (centres unmarked) | -63.3% |
| CCN1CCN(Cc2ccc(NC(=O)Nc3ccc(OC)cc3)cc2)CC1 | -7.9% |
| O=C(CSCc1ccc([N+](=O)[O-])cc1)NC1CCCCCC1 | -50.8% |
| Cc1ccc(N(CC(O)CN(C)C)S(=O)(=O)c2ccccc2)cc1.Cl (centres unmarked) | -68.1% |
| Clc1ccc(OCCCCN2CCCCC2)cc1.O=C(O)C(=O)O | -65.5% |
| CC(C)CCN1CCN(Cc2cccn2-c2ccc(Cl)cn2)CC1CCO (centres unmarked) | -64.8% |
| CCO[C@@H]1OC(C(=O)NCc2nc3ccccc3[nH]2)=C[C@H](c2ccc(C(F)(F)F)cc2)[C@H]1CCCO | -3.34% |
| O=C(COC(=O)CSc1ccc(F)cc1)NNC(=O)c1ccc([N+](=O)[O-])cc1 | -30.2% |
| O=C(c1ccccc1)c1ccc2c(c1)OCCOCCOCCOCCO2 | -65% |

| SMILES | hERG current change (%, negative = inhibition) at 10uM |
| --- | --- |
| O=C(CCCn1c(=S)[nH]c2ccsc2c1=O)Nc1ccc2c(c1)OCO2 | 17.2% |
| Cc1ccc(C)c(NC(=O)CN(C)C(=O)/C=C/c2ccco2)c1 | 15.7% |
| O=C(COC(=O)c1ccccc1O)Nc1cc(S(=O)(=O)N2CCCCCC2)ccc1Cl | -9% |
| CCOC(=O)CN1C(=O)C(O)=C(C(C)=O)C1c1ccccc1 (centres unmarked) | 11.3% |
| CN(C)CCO[C@@H](c1ccc(Cl)cc1)c1ccccn1.O=C(O)/C=C\C(=O)O | -29.5% |
| CCn1c(N2CCN(C(=S)NCCc3ccccc3)CC2)nc2ccccc21 | -50% |
| CCN1CCC(Nc2ccnc3cc(Cl)ccc23)CC1 | -40.5% |
| COC(=O)Cn1nc(-c2ccccc2)c2cc(Cl)ccc21 | -0.627% |
| CCCN(CCC)CCCNC(=S)Nc1ccc2nc(N3CCN(CC)CC3)cc(C)c2c1 | -3.08% |
| CCn1c(C2CCN(Cc3ccccc3)CC2)n[nH]c1=S | -17.3% |
| CCCc1nc(-c2ccc(-c3ccc(F)cc3)cc2)no1 | 7.85% |
| CCN(CC)C(=O)C1CCCN(c2ccc([N+](=O)[O-])cc2/C=N/NC(=O)c2cccc(Br)c2)C1 (centres unmarked) | -0.713% |
| COCCN(CCOC)C(=O)c1ccc(CSc2nc3ccccc3s2)cc1 | -21.8% |
| CC1Cn2c(nc(=O)c3c2NCN(CCc2ccccc2)C3)S1 (centres unmarked) | 13.5% |
| S=C(NCC(c1ccco1)N1CCCC1)Nc1ccccc1 (centres unmarked) | -28.9% |
| O=C(O)c1ccc([N+](=O)[O-])c(CS(=O)(=O)c2ccc(Cl)cc2)c1 | 6.82% |
| CC(C)=CCOc1c2occc2cc2ccc(=O)oc12 | -17.9% |
| Cc1cc(N2CCN(C)CC2)nc2ccc(NC(=O)CCC3CCCC3)cc12 | -74.6% |
| NC(=O)COC(=O)c1sc2ccccc2c1Cl | 24.3% |
| COc1ccc(C(=O)N/N=C(\C)Cn2nc([N+](=O)[O-])cc2C)cc1 | -15.8% |
| COCCNc1nc(N)c([N+](=O)[O-])c(NC2CCCCC2)n1 | 4.56% |
| CCOCCCNCc1ccc(OC)c(OC)c1.O=C(O)C(=O)O | 3.24% |
| O=C(Oc1cccc([N+](=O)[O-])c1)C1CCN(C(=O)c2ccc(F)cc2)CC1 | -41% |
